Screens (PubChem)
TSHR agonist: activates the human thyroid stimulating hormone receptor; Potency, µM (series often up to 57.1 µM), for the others: at the highest dose activation, usual class: activators; P16473; hit rate 0.48% among 73,000; HEK293-CNG-TSHR cells (CNG channel as cAMP sensor), membrane potential dye, cAMP; active = well fitted activation curve with a large enough effect in the main read-out, with a control signal flat, not every such curve was filed as active; inconclusive = small, poorly fitted or top-dose-only effect, or a change in a side signal; inactive = no such curve, though single readings can be large or run the other way; % of control where 0% means no effect;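 also: the control signal comes from parental cells without the receptor; potency is read from the fitted curve at half-maximal effect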
Target sequence (P16473 whole entry, looked up): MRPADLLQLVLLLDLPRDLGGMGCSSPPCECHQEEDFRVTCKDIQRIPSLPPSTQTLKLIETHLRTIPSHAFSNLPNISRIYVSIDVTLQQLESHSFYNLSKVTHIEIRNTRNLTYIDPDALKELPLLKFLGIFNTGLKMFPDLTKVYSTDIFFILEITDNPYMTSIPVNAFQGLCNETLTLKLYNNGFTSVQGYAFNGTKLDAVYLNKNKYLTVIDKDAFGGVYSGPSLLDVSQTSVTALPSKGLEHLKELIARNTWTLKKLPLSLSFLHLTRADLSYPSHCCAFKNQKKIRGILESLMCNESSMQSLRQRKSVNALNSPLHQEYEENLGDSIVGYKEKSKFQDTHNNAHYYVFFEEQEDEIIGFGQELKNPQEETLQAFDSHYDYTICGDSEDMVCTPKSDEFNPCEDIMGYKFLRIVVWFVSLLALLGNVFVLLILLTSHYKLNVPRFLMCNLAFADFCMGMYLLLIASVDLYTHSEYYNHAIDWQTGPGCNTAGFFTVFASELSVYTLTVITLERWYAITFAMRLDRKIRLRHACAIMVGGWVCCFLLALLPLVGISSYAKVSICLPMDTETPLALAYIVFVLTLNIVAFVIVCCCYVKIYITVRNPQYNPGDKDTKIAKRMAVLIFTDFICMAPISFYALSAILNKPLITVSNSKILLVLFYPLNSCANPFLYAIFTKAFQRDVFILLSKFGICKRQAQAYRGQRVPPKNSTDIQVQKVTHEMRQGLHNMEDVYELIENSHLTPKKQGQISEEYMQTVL
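HEK 293 cells stably expressing TSHR and a cAMP-gated CNG channel; parental CNG-only cells as counterscreen. Cells preloaded 60 min with membrane potential dye plus 100 uM RO 20-1724, then compound 30 min; fluorescence read at 590 nm.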
Imprint erasure: genomic imprint erasure induction. mouse ES Peg3-LacZ reporter, beta-gal luminescence, 40 h. Potency, µM (doses to about 60.7 µM), for inactives: at the top dose activity change, positive = activation, usual class: activators. hit rate 0.02% among 110,000. AID 1948; also: potency is read from the fitted curve at half-maximal effect
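Gelatin-coated wells received 300 freshly trypsinized female ES cells with a Peg3LacZ-Neo reporter on the maternal allele, then incubated 40 hours at 37C. BetaGlo was added for 5 minutes at room temperature before a single luminescence read.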
HEK293 cAMP ctrl: parental HEK293 cAMP activation (counter-screen). parental HEK293 CNG cAMP sensor, membrane potential fluorescence. Potency, µM (doses to about 57.1 µM), without a hit: top-dose activation, most hits filed as activators. hit rate 2.5% among 73,000; also: potency is read from the fitted curve at half-maximal effect; % of control where 0% means no effect; nearly all actives have a fitted effect of over 55% in size
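Counterscreen for endogenous-receptor signalling: CNG-channel HEK 293 cells report cAMP rise by membrane depolarization. After 60 min dye equilibration with 100 uM RO 20-1724, compounds incubated 30 min before bottom-read fluorescence at 590 nm.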
p53ts 39C kill: cytotoxicity in p53ts cells at nonpermissive temperature; H1299-p53A138V viability at 39C, ATP luminescence, 24 h; Potency, µM (highest dose often 46.1 µM), without a hit: at the highest dose activity change, negative = cell killing, hits mostly cytotoxic; hit rate 1.5% among 130,000; also: potency is read from the fitted curve at half-maximal effect; % is scaled to controls: 0 for no effect and ±100 for the full control effect; nearly all actives have a fitted effect of over 55% in size
p53ts 32C tox: kills p53ts cells at the permissive temperature | H1299-p53A138V at 32C, ATP luminescence viability, 24 h | Potency, µM (highest dose often 46.1 µM), without a hit: top-dose activity change, negative = cytotoxicity, most hits filed as cytotoxic | hit rate 0.93% among 130,000 | AID 924;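 also: potency is read from the fitted curve at half-maximal effect; 0% = DMSO and -100% = full killing by reference compound; nearly all actives have a fitted effect of over 55% in size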
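ATP-content luminescence (ATPlite) read-out after 24 h compound exposure at 32C in H1299-p53A138V cells (600/well). Tested up to 46 uM. Normalized to DMSO (0%) and 100 uM tamoxifen (100% killing); Hill-fit AC50.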
IkB sig inh: inhibitors of IkB signaling in ABC-DLBCL cells | ABC-DLBCL IkBa-CBG/CBR dual luciferase ratio, 4 h; response scale: scaled: untreated 0%, proteasome inhibitor 100% | Potency, µM (series often up to 57.1 µM), for the others: at the highest dose IkBa stabilization activation | hit rate 0.04% among 110,000 | AID 445; active = well fitted curve in the direction sought with a large enough effect in the signal ratio, not every such curve was filed as active; inconclusive = small, poorly fitted or top-dose-only effect, or a change in a side signal; the % refers to the signal ratio;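 also: potency is read from the fitted curve at half-maximal effect; the direction sought is a rising ratio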
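Curves were fitted separately to fusion (green), unfused (red) and ratio luminescence, then classed by r2, magnitude and activity. Cells: OCI-Ly3, 4 h compound plus doxycycline at 37C; 10 uM MG-132 defined full response.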
parental cAMP: raises cAMP in parental HEK293 cells lacking TSH receptor | shares compounds with TSHR agonist | parental HEK293 CNG biosensor, cAMP membrane potential fluorescence | activity change, negative = inhibition, % at 32.9 µM | 150 tested, under 10 active | AID 953
Numbers without * were called inactive; ! = a repeat was not active; [ ] = dose if it differs, or a comment. The list is not random: actives were taken first. Their share in the collection is about 3.1%. Unless noted, calls follow the shape of the dose curve; as a rule, active = well fitted curve in the direction sought with a large enough effect; inconclusive = small, poorly fitted or top-dose-only effect, or another doubt; inactive = no such curve, though single readings can be large; an effect the other way counts as inactive or inconclusive.

CCC(=O)OC1CCC2C3CCc4cc(O)ccc4C3CC[C@]12C (stereo not given in full) was read as Imprint erasure -34.7%, p53ts 39C kill 10µM* and p53ts 32C tox inconclusive.
Screening CC[C@H](CO)NC(=O)[C@H]1C=C2c3cccc4[nH]cc(c34)C[C@H]2N(C)C1 returned TSHR agonist -0.9%, HEK293 cAMP ctrl -1.4% and IkB sig inh 2.1%[11.4 µM].
Screening O=S1OCC2C(CO1)C1(Cl)C(Cl)=C(Cl)C2(Cl)C1(Cl)Cl (stereo not given) returned Imprint erasure -9.3%, HEK293 cAMP ctrl 21.7%, p53ts 39C kill -6.0%, p53ts 32C tox 20.0% and IkB sig inh 3.0%.
O=c1[nH]c(=O)n(Cc2ccco2)c(O)c1C=NC1CC1 was read as Imprint erasure -8.6%, HEK293 cAMP ctrl 7.7%, p53ts 39C kill -4.2%, p53ts 32C tox 2.6%, IkB sig inh -0.7% and parental cAMP 5.2.
C[C@H]1C2C=C[C@H]1[C@@H](C(=O)O)[C@@H]2c1c2ccc(=O)c(O)c-2oc2c(O)c(O)ccc12 was read as Imprint erasure -15.2%[10.9 µM].
For CN[C@@H]1C[C@@H](c2ccc(Cl)c(Cl)c2)c2ccccc21 the results were Imprint erasure -37.5%, HEK293 cAMP ctrl -6.9%, p53ts 39C kill 12.6µM*, p53ts 32C tox 20µM* and IkB sig inh -7.3%.
For COC(=O)[C@@]1(Cc2ccccc2)[C@H]2c3cc(C(=O)N(C)C)[nH]c3C[C@H]2CN1C(=O)c1ccccc1 the results were TSHR agonist inconclusive, Imprint erasure -9.7%, HEK293 cAMP ctrl inconclusive, p53ts 39C kill -11.1% and p53ts 32C tox 1.9%.
Screening CN(C)c1ccc(CN2CC=C(c3ccc(F)cc3)CC2)cc1 returned TSHR agonist -8.6%, Imprint erasure -10.3%, HEK293 cAMP ctrl -8.9%, p53ts 39C kill -19.2%, p53ts 32C tox 6.9%, IkB sig inh -1.0% and parental cAMP 5.6[25.6 µM].
`NC1=NC([S][Hg][c]2ccc(N)cc2)c2ncn([C@@H]3O[C@H](CO)[C@@H](O)[C@@H]3O)c2N1` (stereo not given in full) gave Imprint erasure 3.7%[10.9 µM].
`CCC(=O)OC1CCC2C3CCC4=CC(=O)CC[C@@]4(C)C3CC[C@]12C` (stereo not given in full) gave Imprint erasure -15.2%.
For CN(C)c1ccc(N(C)C)cc1 the results were TSHR agonist inconclusive, Imprint erasure -8.6%, HEK293 cAMP ctrl -14.6%, p53ts 39C kill -9.5%, p53ts 32C tox 12.7%[1.84 µM] and IkB sig inh 13.6%.
Screening C(=C/c1ccccc1)/CN1CCN(CCOC(c2ccccc2)c2ccccc2)CC1 returned TSHR agonist 31.6µM*, Imprint erasure -19.0%, HEK293 cAMP ctrl 6.5%, p53ts 39C kill 31.6µM*, p53ts 32C tox -18.5% and IkB sig inh inconclusive.
CCCCn1c(N)c(C(=O)OCC2CCCO2)c2nc3ccccc3nc21 (stereo not given) was read as TSHR agonist inconclusive, Imprint erasure -20.4%, HEK293 cAMP ctrl inconclusive, p53ts 39C kill 9.2%, p53ts 32C tox 5.3% and IkB sig inh -0.3%.
`CN(C)c1ccc(Cc2ccc(N(C)C)cc2)cc1` gave TSHR agonist inconclusive, Imprint erasure -16.2%, HEK293 cAMP ctrl -32.7%, p53ts 39C kill 3.5%, p53ts 32C tox -4.3%[1.84 µM] and IkB sig inh 5.3%.
Screening COC(=O)[C@@]1(Cc2ccccc2)[C@H]2c3cc(C(=O)N(C)C)n(C)c3C[C@H]2CN1C(=O)c1ccccc1 returned TSHR agonist inconclusive, Imprint erasure -5.0%, HEK293 cAMP ctrl 25.1µM*, p53ts 39C kill -12.6% and p53ts 32C tox 7.0%.
c1ccc(C(OCCN2CCNCC2)c2ccccc2)cc1 was read as TSHR agonist 3.7%, Imprint erasure -23.7%, HEK293 cAMP ctrl 10.1%, p53ts 39C kill -18.4%, p53ts 32C tox -4.8% and IkB sig inh 0.4%.
For O=C(O)[C@@H]1[C@H](C(=O)O)[C@]2(Cl)C(Cl)=C(Cl)[C@@]1(Cl)C2(Cl)Cl the results were TSHR agonist -2.3%[11.4 µM], Imprint erasure 1.8%[10.9 µM], HEK293 cAMP ctrl 2.6%[11.4 µM], p53ts 39C kill 1µM*, p53ts 32C tox inconclusive and IkB sig inh 3.16µM*.
Screening CN[C@@H]1C[C@H](c2ccc(Cl)c(Cl)c2)c2ccccc21 returned Imprint erasure -48.5%, HEK293 cAMP ctrl 22.3%, p53ts 39C kill 25.1µM*, p53ts 32C tox 1.7% and IkB sig inh inconclusive.
Screening CC(C)c1ccc2c(c1)CC[C@H]1[C@](C)(CN)CCC[C@]21C returned TSHR agonist inconclusive, Imprint erasure -73.8%, HEK293 cAMP ctrl -55.3%, p53ts 39C kill 15.8µM* and p53ts 32C tox inconclusive.
Screening CN1C[C@@H](C(=O)N[C@@]2(C)O[C@]3(O)C4CCCN4C(=O)[C@@H](Cc4ccccc4)N3C2=O)C=C2c3cccc4[nH]cc(c34)C[C@@H]21 (stereo not given in full) returned Imprint erasure -0.1%, p53ts 39C kill 1.8% and p53ts 32C tox 1.1%.
c1coc(CNc2ncnc3nc[nH]c23)c1 was read as TSHR agonist inconclusive, Imprint erasure -78.9%, HEK293 cAMP ctrl 5.01µM*!, p53ts 39C kill inconclusive, p53ts 32C tox 10.9% and IkB sig inh -2.7%.
